# Data reported in PubChem BioAssay.
# Activity calls are given as the source filed them. Unless noted, no rule for the calls is given here.
# Assays:
# [1] = HepG2 liver cancer cell viability effects, profiling panel, resazurin fluorescence, 24 h, PK04 Diversity Set (AID 1172); details: higher = more signal
# [2] = basal S. cerevisiae growth modulation, no modifier, primary screen, OD600, strain BY4716, 24 h, basal condition (AID 1173); details: OD600, 24 h, higher = more signal, called active from +8 up or from −8 down
# [3] = MM1S myeloma cell viability, profiling panel, resazurin fluorescence, basal, 24 h, PK04 Diversity Set (AID 1174); details: higher = more signal, called active from +8 up or from −8 down;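 also: MM1S multiple myeloma cell line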
# [4] = biological target: Dihydroorotate dehydrogenase (quinone), mitochondrial (Plasmodium falciparum (isolate 3D7)) (UniProt Q08210); assay: PfDHODH enzyme inhibitors, primary screen, biochemical, C-terminal His tag, absorbance 600 nm (AID 1175); details: DCIP absorbance 600 nm, higher = more signal, called active from +8 up or from −8 down;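 also: recombinant parasite enzyme with a five histidine tag at its C terminus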
# Dihydroorotate dehydrogenase (quinone), mitochondrial (Plasmodium falciparum (isolate 3D7)), sequence (Q08210 whole entry, looked up): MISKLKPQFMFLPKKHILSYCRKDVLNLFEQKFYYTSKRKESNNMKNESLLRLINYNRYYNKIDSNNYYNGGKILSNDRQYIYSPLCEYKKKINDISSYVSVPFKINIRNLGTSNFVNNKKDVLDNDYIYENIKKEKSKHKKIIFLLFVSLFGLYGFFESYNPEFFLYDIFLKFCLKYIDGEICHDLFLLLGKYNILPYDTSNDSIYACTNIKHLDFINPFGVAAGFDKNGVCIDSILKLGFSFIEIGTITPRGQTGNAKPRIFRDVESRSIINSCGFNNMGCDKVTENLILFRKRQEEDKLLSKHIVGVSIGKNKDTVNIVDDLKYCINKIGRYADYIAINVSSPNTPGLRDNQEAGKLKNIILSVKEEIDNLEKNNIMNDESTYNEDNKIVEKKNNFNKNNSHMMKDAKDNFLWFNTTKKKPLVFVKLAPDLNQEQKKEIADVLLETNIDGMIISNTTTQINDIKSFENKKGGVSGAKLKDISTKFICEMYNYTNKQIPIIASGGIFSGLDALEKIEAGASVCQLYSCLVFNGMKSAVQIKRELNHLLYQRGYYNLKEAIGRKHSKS
# [5] = P. aeruginosa biofilm formation inhibitors, primary screen, strain PAO1, LB-PBS medium, absorbance 600 nm (AID 1176); details: P. aeruginosa PAO1 growth/biofilm, A600, 12 h; higher = more signal
# [6] = S. cerevisiae RM11-1a growth modifiers, primary screen, strain RM11-1a, OD600, basal, 24 h (AID 1177); details: OD600, 24 h, higher = more signal, called active from +8 up or from −8 down;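 also: cultures grown under basal conditions with no added stressor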
# [7] = E. coli acrAB mutant growth effects, primary screen, E. coli filamentation inducers, strain DRC39, OD650, 24 h (AID 1178); details: higher = more signal, called active from +8 up or from −8 down;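 also: growth measured as culture turbidity by optical density at 650 nm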
# [8] = E. coli acrAB mutant growth effects, primary screen, E. coli filamentation inducers, strain DRC39, OD650, 48 h (AID 1179);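 also: screen aims at cell division blockers that make cells filament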; details: E. coli DRC39 delta-acrAB growth, higher = more signal, called active from +8 up or from −8 down
# [9] = RPMI8226 myeloma cell viability, profiling panel, resazurin fluorescence, basal, 24 h, PK04 Diversity Set (AID 1180); details: higher = more signal;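 also: RPMI8826 multiple myeloma cell line at 5000 cells per well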
# [10] = biological target: E3 ubiquitin-protein ligase XIAP (Homo sapiens) (UniProt P98170); assay: XIAP binders, primary screen, biophysical, small-molecule microarray, fluorescence 635 nm (AID 1181); details: small-molecule microarray binding, higher = more signal;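 also: score merges 667 nm emission and signal to noise over triplicate slides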
# E3 ubiquitin-protein ligase XIAP (Homo sapiens), sequence (P98170 whole entry, looked up): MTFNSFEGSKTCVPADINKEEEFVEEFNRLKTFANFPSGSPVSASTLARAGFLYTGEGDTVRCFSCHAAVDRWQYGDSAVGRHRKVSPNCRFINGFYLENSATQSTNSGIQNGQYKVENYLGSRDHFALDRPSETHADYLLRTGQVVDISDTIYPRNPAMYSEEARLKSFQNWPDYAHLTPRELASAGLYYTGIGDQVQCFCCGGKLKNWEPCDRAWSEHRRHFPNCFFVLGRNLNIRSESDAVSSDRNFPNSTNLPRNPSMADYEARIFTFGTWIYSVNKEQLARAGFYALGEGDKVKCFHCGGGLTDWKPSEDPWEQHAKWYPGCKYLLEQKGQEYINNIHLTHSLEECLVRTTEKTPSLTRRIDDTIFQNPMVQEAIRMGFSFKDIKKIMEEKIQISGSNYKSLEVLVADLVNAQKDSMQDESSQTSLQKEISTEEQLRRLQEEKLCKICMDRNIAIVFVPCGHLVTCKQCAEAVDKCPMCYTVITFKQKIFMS
# [11] = tested on: XIP peptide (Xip251-270) binding; assay: small-molecule binders of XIP peptide, primary screen, biochemical, small-molecule microarray, fluorescence 635/667 nm, 0.1 µg/mL protein (AID 1182); details: fluorescent protein binding, 635 nm, higher = more signal, called active from +8 up or from −8 down
# XIP peptide (Xip251-270) = assay: small-molecule binders of XIP peptide, primary screen, biochemical, small-molecule microarray, fluorescence 635/667 nm, 0.5 µg/mL protein (AID 1183); details: small-molecule microarray binding, fluorescence 635 nm; higher = more signal
# [12] = Plasmodium falciparum growth inhibition, primary screen, strain 3D7, DAPI fluorescence, 100 nL (AID 1184);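 also: parasites grown inside human red blood cells in medium with human serum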; details: P. falciparum 3D7 growth, 3 d, higher = more signal
# [13] = biological target: Homeobox protein Hox-A13 (Mus musculus) (UniProt Q62424); assay: inhibitors of HoxA13-DNA binding, primary screen, biochemical, fluorescence polarization, labeled oligonucleotide (AID 1185); details: 15 min, higher = more signal, called active from +8 up or from −8 down
# Homeobox protein Hox-A13 (Mus musculus), sequence (Q62424 whole entry, looked up): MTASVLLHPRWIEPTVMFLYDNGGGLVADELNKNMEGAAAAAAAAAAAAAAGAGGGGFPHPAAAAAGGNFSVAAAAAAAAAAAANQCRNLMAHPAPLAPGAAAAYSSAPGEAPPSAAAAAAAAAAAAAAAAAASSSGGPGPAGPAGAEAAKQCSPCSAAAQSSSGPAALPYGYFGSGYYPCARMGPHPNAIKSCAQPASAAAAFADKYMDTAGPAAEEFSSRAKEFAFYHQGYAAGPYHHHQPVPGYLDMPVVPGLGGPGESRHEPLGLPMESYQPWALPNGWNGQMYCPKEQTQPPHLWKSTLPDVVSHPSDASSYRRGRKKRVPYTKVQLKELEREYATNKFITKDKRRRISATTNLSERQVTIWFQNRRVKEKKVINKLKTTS
# [14] = inhibitors of hydroxyurea-induced Chk1 phosphorylation, primary screen, imaging, HeLa, phospho-Chk1 antibody, percent positive cells (AID 1186); details: hydroxyurea-induced phospho-Chk1 immunofluorescence imaging, higher = more signal
# [15] = inhibitors of hydroxyurea-induced Chk1 phosphorylation, primary screen, imaging, HeLa, phospho-Chk1 nuclear intensity (AID 1187); details: hydroxyurea-induced phospho-Chk1 immunofluorescence imaging, higher = more signal
Compound,z-score [1],z-score [2],z-score [3],composite z-score [4],z-score [5],z-score [6],z-score [7],z-score [8],z-score [9],composite z-score [10],composite z-score [11],composite z-score (XIP peptide (Xip251-270)),z-score [12],z-score [13],z-score [14],z-score [15]
CCCCCCC#C[Si](O[C@H](c1ccccc1)c1cn([C@H](C)c2ccccc2)nn1)(C(C)C)C(C)C,1.94,0.243 (inactive),2.59 (inactive),-0.204 (inactive),-0.443 (inactive),0.53 (inactive),-0.0375 (inactive),0.622 (inactive),3.6,-0.359,-0.131 (inactive),-0.012,0.308,0.337 (inactive),-0.341 (inactive),-0.487 (inactive)
O=C1OCCC/C=C\[C@H]2OC34C=CCN(CCN5CCOCC5)C(=O)[C@H]3N(CCO)C(=O)[C@@H]4C12 (some centres undefined),-0.881,0.0436 (inactive),-0.562 (inactive),0.71 (inactive),-0.317 (inactive),1.05 (inactive),-1.12 (inactive),-1.09 (inactive),-0.654,0.685,0.489 (inactive),-0.979,-1.22,-5.83 (inactive),-0.225 (inactive),0.264 (inactive)
C#C[C@H]1Oc2ccccc2S(=O)(=O)N2CCC[C@@H]12,-0.87,-0.454 (inactive),-0.482 (inactive),0.112 (inactive),-0.0582 (inactive),-0.0887 (inactive),0.0374 (inactive),-0.29 (inactive),-0.652,-0.299,-0.267 (inactive),-0.286,0.562,-1.15 (inactive),0.528 (inactive),0.526 (inactive)
COC(=O)[C@@]1(Cc2ccc(OC)cc2)[C@H]2c3cc(C(=O)N4CCCC4)n(C[C@H](O)CO)c3C[C@H]2CN1C(=O)c1ccccc1,-0.0006,1.92 (inactive),-0.579 (inactive),-0.475 (inactive),-0.306 (inactive),1.04 (inactive),0.305 (inactive),0.644 (inactive),-0.595,-0.0251,0.883 (inactive),-0.197,-1.17,-5.13 (inactive),0.0578 (inactive),-0.0868 (inactive)
Cc1ccc(N2C(=O)c3ccccc3[C@@H](C(=O)NC(C)C)[C@@H]2c2ccc(CO)cc2)nc1,1.48,-1.69 (inactive),1.09 (inactive),-0.309 (inactive),0.69 (inactive),-0.434 (inactive),0.282 (inactive),0.375 (inactive),1.17,0.147,0.262 (inactive),0.82,0.679,-1.68 (inactive),0.364 (inactive),0.43 (inactive)
COc1ccc([Si](C)(C)[C@@H]2[C@@H](CCO)O[C@]3(C(=O)N(Cc4ccc(N5C(=O)c6cccc7cccc5c67)cc4)c4ccccc43)[C@H]2C)cc1,-0.454,0.338 (inactive),-0.898 (inactive),-0.774 (inactive),1.51 (inactive),3.87 (inactive),1.68 (inactive),1.19 (inactive),-4.48,0.0623,0.476 (inactive),0.596,-2.68,-0.946 (inactive),-0.903 (inactive),-0.198 (inactive)
COc1ccc(C#Cc2ccc3c(c2)[C@]2(C(=O)N3)[C@H](c3ccc(OCCO)cc3)N3[C@H](c4ccccc4)[C@H](c4ccccc4)OC(=O)[C@H]3[C@@H]2C(=O)Nc2nc3ccccc3s2)cc1,0.534,0.436 (inactive),0.217 (inactive),-3.02 (inactive),3.64 (inactive),1.55 (inactive),0.528 (inactive),1.25 (inactive),0.174,0.75,0.353 (inactive),0.522,-1.3,3.34 (inactive),0.141 (inactive),0.315 (inactive)
C=CCC(OC(C)=O)[C@@H]1[C@@H](N(Cc2cc3ccccc3o2)C(=O)c2ccc(C)cc2)c2cc(OCCCO)ccc2N1C(=O)c1ccc(-c2ccccc2)cc1 (some centres undefined),0.419,-2.68 (inactive),-0.0884 (inactive),-3 (inactive),0.444 (inactive),-3.8 (inactive),1.15 (inactive),1.35 (inactive),1.07,2.75,-0.28 (inactive),-0.294,-2.58,-0.468 (inactive),-1.19 (inactive),-1.05 (inactive)
COc1ccc(C#Cc2ccc3c(c2)[C@]2(C(=O)N3)[C@H](C(=O)N3CCc4cc(OC)c(OC)cc4C3)[C@H]3C(=O)O[C@H](c4ccccc4)[C@H](c4ccccc4)N3[C@@H]2c2ccc(OCCO)cc2)cc1,0.0594,2.37 (inactive),-0.0819 (inactive),-1.04 (inactive),1.66 (inactive),4.19 (inactive),0.452 (inactive),0.593 (inactive),1.5,-0.209,0.53 (inactive),0.598,-1.36,-2.71 (inactive),-0.122 (inactive),2.93 (inactive)
CC(C)CNC(=O)[C@@]1(C)c2ccccc2C(=O)N(C(C)C)[C@H]1c1ccc(CO)cc1,-0.174,-0.128 (inactive),-0.434 (inactive),-0.449 (inactive),-0.273 (inactive),-0.207 (inactive),-0.314 (inactive),-0.049 (inactive),-0.434,-0.135,-0.776 (inactive),-0.692,1.22,-1.35 (inactive),0.221 (inactive),-0.0172 (inactive)
C=CCNC(=O)[C@H]1[C@@H]2C(=O)O[C@@H](c3ccccc3)[C@@H](c3ccccc3)N2[C@@H](c2ccc(OCCO)cc2)[C@]12C(=O)N(C(=O)OCCOC)c1ccc(C#CC3(O)CCCCCC3)cc12,-0.162,1.33 (inactive),-0.421 (inactive),-1.08 (inactive),1.79 (inactive),2.43 (inactive),-0.129 (inactive),1.16 (inactive),0.393,-0.0999,0.404 (inactive),0.735,-1.91,-0.675 (inactive),-0.124 (inactive),-0.0954 (inactive)
COc1ccc(CCNC(=O)[C@@]2(C)c3ccccc3C(=O)N(Cc3ccccc3)[C@H]2c2ccc(CO)cc2)cc1,0.976,-1.12 (inactive),0.617 (inactive),-0.984 (inactive),0.938 (inactive),-0.803 (inactive),0.605 (inactive),0.535 (inactive),1.43,-0.138,1.12 (inactive),0.859,-1.93,-4.95 (inactive),-0.281 (inactive),-0.173 (inactive)
[N-]=[N+]=NCc1ccccc1[C@H]1OC(c2ccc(OCCCO)cc2)=N[C@@]1(Cc1ccccc1)C(=O)NCC(O)CO (some centres undefined),1.59,-0.366 (inactive),-0.327 (inactive),-0.313 (inactive),2.25 (inactive),-0.405 (inactive),-0.329 (inactive),-0.279 (inactive),-0.435,0.459,0.701 (inactive),0.306,-2.48,-3.47 (inactive),0.105 (inactive),0.231 (inactive)
COC(=O)[C@@]1(Cc2ccc(F)cc2)[C@H]2c3cc(C(=O)N(C)C)n(CCc4c[nH]c5ccc(OC)cc45)c3C[C@H]2CN1C(=O)c1ccccc1,-0.643,0.971 (inactive),-2 (inactive),-2.26 (inactive),4.65 (inactive),0.679 (inactive),-0.562 (inactive),-0.681 (inactive),-1.59,0.326,0.661 (inactive),-0.21,-1.52,-0.694 (inactive),0.737 (inactive),0.0892 (inactive)
CCN(CC)c1ccc(N2CC=CC34O[C@@H]5C=CCOC(=O)[C@@H]5[C@H]3C(=O)N(CCCCCO)[C@@H]4C2=O)cc1 (some centres undefined),0.34,0.0663 (inactive),1.08 (inactive),0.618 (inactive),-0.193 (inactive),-0.272 (inactive),0.831 (inactive),0.349 (inactive),0.225,0.532,0.614 (inactive),-0.982,-0.232,-5.05 (inactive),-0.23 (inactive),-0.33 (inactive)
COc1ccc([Si](C)(C)[C@@H]2[C@@H](CCO)O[C@]3(C(=O)N(Cc4cccc(N5CCCCC5=O)c4)c4ccccc43)[C@H]2C)cc1,-0.994,0.697 (inactive),-1.93 (inactive),-1.75 (inactive),0.225 (inactive),5.19 (inactive),0.318 (inactive),0.244 (inactive),-0.439,0.0623,0.278 (inactive),0.648,-2.82,-5.08 (inactive),-0.405 (inactive),-0.474 (inactive)
CCOC(=O)C=Cc1cccc(OC)c1O,-0.537,-6.47 (inactive),-0.649 (inactive),-1.15 (inactive),-2.06 (inactive),-1.34 (inactive),-0.597 (inactive),-1.03 (inactive),-1.07,0.0036,0.0682 (inactive),0.36,-1.24,-0.697 (inactive),-1.68 (inactive),-1.49 (inactive)
O[C@@H](Cc1ccccc1)[C@@H](/C=C/c1ccccc1)NCc1ccccc1Br,0.13,-6.87 (inactive),0.119 (inactive),-1.05 (inactive),-0.107 (inactive),-0.955 (inactive),0.429 (inactive),-0.21 (inactive),0.115,-0.214,-0.265 (inactive),0.727,0.871,-0.419 (inactive),-0.28 (inactive),0.364 (inactive)
CCOC(=O)N1C(c2ccc(OCCCO)cc2)=NC(C(=O)OC)N1C(=O)OCC (centres undefined),0.33,-0.445 (inactive),0.715 (inactive),-0.294 (inactive),-0.565 (inactive),-1.08 (inactive),0.857 (inactive),1.52 (inactive),0.96,0.0707,1.43 (inactive),0.735,-1.28,-4.45 (inactive),-0.231 (inactive),-0.116 (inactive)
